Measurements as given in PubChem BioAssay.
Calls of active or inactive are those of the source. Unless noted, no rule for the calls is given here.

Assays:
[1] = HepG2 liver cancer cell viability effects, profiling panel, resazurin fluorescence, 24 h, PK04 Diversity Set (AID 1172); settings: higher = more signal
[2] = basal S. cerevisiae growth modulation, no modifier, primary screen, OD600, strain BY4716, 24 h, basal condition (AID 1173); settings: OD600, 24 h, higher = more signal, called active from +8 up or from −8 down
[3] = MM1S myeloma cell viability, profiling panel, resazurin fluorescence, basal, 24 h, PK04 Diversity Set (AID 1174); settings: higher = more signal, called active from +8 up or from −8 down;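 also: MM1S multiple myeloma cell line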
[4] = target: Dihydroorotate dehydrogenase (quinone), mitochondrial (Plasmodium falciparum (isolate 3D7)) (UniProt Q08210); test: PfDHODH enzyme inhibitors, primary screen, biochemical, C-terminal His tag, absorbance 600 nm (AID 1175); settings: DCIP absorbance 600 nm, higher = more signal, called active from +8 up or from −8 down;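 also: recombinant parasite enzyme with a five histidine tag at its C terminus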
[5] = P. aeruginosa biofilm formation inhibitors, primary screen, strain PAO1, LB-PBS medium, absorbance 600 nm (AID 1176); settings: P. aeruginosa PAO1 growth/biofilm, A600, 12 h; higher = more signal
[6] = S. cerevisiae RM11-1a growth modifiers, primary screen, strain RM11-1a, OD600, basal, 24 h (AID 1177); settings: OD600, 24 h, higher = more signal, called active from +8 up or from −8 down;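 also: cultures grown under basal conditions with no added stressor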
[7] = E. coli acrAB mutant growth effects, primary screen, E. coli filamentation inducers, strain DRC39, OD650, 24 h (AID 1178); settings: higher = more signal, called active from +8 up or from −8 down;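 also: growth measured as culture turbidity by optical density at 650 nm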
[8] = E. coli acrAB mutant growth effects, primary screen, E. coli filamentation inducers, strain DRC39, OD650, 48 h (AID 1179);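 also: screen aims at cell division blockers that make cells filament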; settings: E. coli DRC39 delta-acrAB growth, higher = more signal, called active from +8 up or from −8 down
[9] = RPMI8226 myeloma cell viability, profiling panel, resazurin fluorescence, basal, 24 h, PK04 Diversity Set (AID 1180); settings: higher = more signal;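 also: RPMI8826 multiple myeloma cell line at 5000 cells per well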
[10] = target: E3 ubiquitin-protein ligase XIAP (Homo sapiens) (UniProt P98170); test: XIAP binders, primary screen, biophysical, small-molecule microarray, fluorescence 635 nm (AID 1181); settings: small-molecule microarray binding, higher = more signal;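 also: score merges 667 nm emission and signal to noise over triplicate slides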
[11] = test system: XIP peptide (Xip251-270) binding; test: small-molecule binders of XIP peptide, primary screen, biochemical, small-molecule microarray, fluorescence 635/667 nm, 0.1 µg/mL protein (AID 1182); settings: fluorescent protein binding, 635 nm, higher = more signal, called active from +8 up or from −8 down
XIP peptide (Xip251-270) = test: small-molecule binders of XIP peptide, primary screen, biochemical, small-molecule microarray, fluorescence 635/667 nm, 0.5 µg/mL protein (AID 1183); settings: small-molecule microarray binding, fluorescence 635 nm; higher = more signal
[12] = Plasmodium falciparum growth inhibition, primary screen, strain 3D7, DAPI fluorescence, 100 nL (AID 1184);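 also: parasites grown inside human red blood cells in medium with human serum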; settings: P. falciparum 3D7 growth, 3 d, higher = more signal
[13] = target: Homeobox protein Hox-A13 (Mus musculus) (UniProt Q62424); test: inhibitors of HoxA13-DNA binding, primary screen, biochemical, fluorescence polarization, labeled oligonucleotide (AID 1185); settings: 15 min, higher = more signal, called active from +8 up or from −8 down
[14] = inhibitors of hydroxyurea-induced Chk1 phosphorylation, primary screen, imaging, HeLa, phospho-Chk1 antibody, percent positive cells (AID 1186); settings: hydroxyurea-induced phospho-Chk1 immunofluorescence imaging, higher = more signal
[15] = inhibitors of hydroxyurea-induced Chk1 phosphorylation, primary screen, imaging, HeLa, phospho-Chk1 nuclear intensity (AID 1187); settings: hydroxyurea-induced phospho-Chk1 immunofluorescence imaging, higher = more signal

Sequence of Homeobox protein Hox-A13 (Mus musculus) (Q62424 whole entry, looked up): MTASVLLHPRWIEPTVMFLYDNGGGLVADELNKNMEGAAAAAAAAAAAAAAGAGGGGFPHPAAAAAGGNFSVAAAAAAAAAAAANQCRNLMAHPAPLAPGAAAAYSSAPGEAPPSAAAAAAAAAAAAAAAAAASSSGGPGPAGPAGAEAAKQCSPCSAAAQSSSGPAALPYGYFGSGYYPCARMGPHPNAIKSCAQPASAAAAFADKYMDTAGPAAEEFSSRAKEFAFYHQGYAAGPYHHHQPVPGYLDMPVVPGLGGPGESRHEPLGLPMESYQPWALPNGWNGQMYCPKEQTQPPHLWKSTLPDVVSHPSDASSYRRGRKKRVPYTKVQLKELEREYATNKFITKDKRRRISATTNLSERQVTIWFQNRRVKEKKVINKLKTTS
Sequence of Dihydroorotate dehydrogenase (quinone), mitochondrial (Plasmodium falciparum (isolate 3D7)) (Q08210 whole entry, looked up): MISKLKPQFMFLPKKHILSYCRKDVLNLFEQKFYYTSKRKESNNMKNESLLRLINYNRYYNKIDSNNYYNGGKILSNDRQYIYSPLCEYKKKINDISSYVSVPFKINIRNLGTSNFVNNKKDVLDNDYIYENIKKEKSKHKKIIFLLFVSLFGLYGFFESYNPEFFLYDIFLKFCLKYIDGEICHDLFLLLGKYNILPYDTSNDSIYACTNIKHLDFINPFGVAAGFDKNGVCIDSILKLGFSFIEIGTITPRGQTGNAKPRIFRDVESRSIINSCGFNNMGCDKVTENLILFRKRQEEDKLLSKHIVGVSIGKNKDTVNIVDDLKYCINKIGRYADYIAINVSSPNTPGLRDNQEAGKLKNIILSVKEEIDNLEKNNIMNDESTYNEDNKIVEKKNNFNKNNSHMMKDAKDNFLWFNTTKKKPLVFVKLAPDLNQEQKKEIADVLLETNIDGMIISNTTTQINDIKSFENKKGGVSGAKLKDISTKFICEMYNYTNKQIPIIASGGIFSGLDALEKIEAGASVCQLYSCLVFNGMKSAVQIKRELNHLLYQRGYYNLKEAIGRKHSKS
Sequence of E3 ubiquitin-protein ligase XIAP (Homo sapiens) (P98170 whole entry, looked up): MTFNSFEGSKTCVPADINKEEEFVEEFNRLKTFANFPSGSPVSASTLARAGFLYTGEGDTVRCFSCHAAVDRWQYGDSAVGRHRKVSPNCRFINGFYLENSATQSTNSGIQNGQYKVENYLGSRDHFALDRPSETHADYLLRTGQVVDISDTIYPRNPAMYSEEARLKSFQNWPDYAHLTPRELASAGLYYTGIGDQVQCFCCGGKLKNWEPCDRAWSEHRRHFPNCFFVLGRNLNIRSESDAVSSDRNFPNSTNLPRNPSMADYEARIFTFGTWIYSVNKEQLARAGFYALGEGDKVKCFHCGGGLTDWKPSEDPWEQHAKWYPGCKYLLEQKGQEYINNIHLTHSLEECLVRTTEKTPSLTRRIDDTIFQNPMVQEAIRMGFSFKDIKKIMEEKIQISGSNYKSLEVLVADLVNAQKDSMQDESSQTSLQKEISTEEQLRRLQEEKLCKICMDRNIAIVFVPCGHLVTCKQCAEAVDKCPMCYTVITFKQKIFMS

Row | Compound | z-score [1] | z-score [2] | z-score [3] | composite z-score [4] | z-score [5] | z-score [6] | z-score [7] | z-score [8] | z-score [9] | composite z-score [10] | composite z-score [11] | composite z-score (XIP peptide (Xip251-270)) | z-score [12] | z-score [13] | z-score [14] | z-score [15]
1 | CO[C@H]1O[C@H](CO)[C@@H](OC(=O)Nc2ccc(Br)cc2)[C@H](OC(=O)c2cc3ccccc3[nH]2)[C@H]1OC(=O)c1cc2ccccc2[nH]1 | -3.36 | -0.98 (inactive) | -2.32 (inactive) | -1.2 (inactive) | 1.16 (inactive) | -1.02 (inactive) | 1.21 (inactive) | 1.78 (inactive) | -4.77 | -0.0011 | 1.36 (inactive) | 0.716 | -1.64 | -2.09 (inactive) | -0.547 (inactive) | -0.872 (inactive)
2 | COc1ccc(CCN2C(=O)[C@@]3(Cc4ccccc42)c2ccccc2C(=O)N(Cc2ccccc2C(F)(F)F)[C@H]3c2ccc(CO)cc2)cc1 | -0.104 | 0.512 (inactive) | 0.35 (inactive) | -21.6 (active) | 0.31 (inactive) | -0.443 (inactive) | -0.0813 (inactive) | -0.374 (inactive) | -0.816 | -0.0102 | -0.223 (inactive) | 0.146 | -1.18 | 0.869 (inactive) | -0.389 (inactive) | -0.826 (inactive)
3 | C=C(CCCC)C(=O)CC[C@@H](OC(=O)c1cccnc1)c1ccc(CO)o1 | 0.154 | -0.594 (inactive) | -0.16 (inactive) | -1.05 (inactive) | 0.555 (inactive) | 0.0671 (inactive) | 0.186 (inactive) | -0.0608 (inactive) | 0.0739 | 0.0256 | 0.67 (inactive) | 0.561 | -0.46 | -4.35 (inactive) | 0.575 (inactive) | -0.023 (inactive)
4 | CCCCc1cn(C[C@H](Cc2ccccc2)NC(=O)N[C@H](CO)CCc2oc(C(C)=O)c(C(=O)OC)c2C(=O)OC)nn1 | -0.013 | -2.38 (inactive) | 0.465 (inactive) | -2.83 (inactive) | -0.44 (inactive) | -0.728 (inactive) | 0.916 (inactive) | 0.646 (inactive) | -0.185 | 0.276 | 0.703 (inactive) | 0.512 | -1.92 | -4.73 (inactive) | -0.185 (inactive) | -0.228 (inactive)
5 | CCCCC=C[C@@H](NC(=O)Oc1cccc(C(F)(F)F)c1)c1ccccc1 | -1.68 | 1.74 (inactive) | -2.06 (inactive) | -3.25 (inactive) | 2.62 (inactive) | 1.37 (inactive) | -0.844 (inactive) | -0.665 (inactive) | -2.1 | 0.0748 | -0.361 (inactive) | 0.168 | -1.01 | -0.127 (inactive) | 0.38 (inactive) | -0.018 (inactive)
6 | C#CCN(Cc1ccccc1Br)C(/C=C/c1ccccc1)CO (centres undefined) | -0.54 | -6.66 (inactive) | 0.862 (inactive) | 0.34 (inactive) | -0.365 (inactive) | -1.26 (inactive) | 1.1 (inactive) | -0.494 (inactive) | -0.166 | 0.147 | 1.09 (inactive) | -0.318 | -1.02 | -6.39 (inactive) | -0.348 (inactive) | -0.323 (inactive)
7 | CC(C)[C@@H](CO)NC(=O)[C@H]1[C@@H](c2ccccc2)N(c2ccccc2)O[C@@H]1C | 0.872 | -2.53 (inactive) | 0.751 (inactive) | -0.857 (inactive) | 0.0573 (inactive) | 1.2 (inactive) | -0.323 (inactive) | 0.506 (inactive) | 0.566 | -0.0999 | -0.795 (inactive) | -0.248 | 0.484 | -1.23 (inactive) | -0.0482 (inactive) | 0.564 (inactive)
8 | C=CCOC(=O)[C@H]1[C@@H]2C(=O)O[C@@H](c3ccccc3)[C@@H](c3ccccc3)N2[C@@H](c2ccc(OCCOC(=O)[C@@H]3C[C@@H]4C(=O)N5CCC[C@H]5C(=O)N4[C@@H]3c3cccc(OCCO)c3)cc2)[C@]12C(=O)Nc1ccccc12 | -1 | 1.15 (inactive) | 0.0098 (inactive) | 0.613 (inactive) | 2.06 (inactive) | 1.76 (inactive) | -0.701 (inactive) | -1.5 (inactive) | -0.0769 | -0.22 | 1.48 (inactive) | 0.846 | -1.71 | -0.113 (inactive) | -0.934 (inactive) | -0.0548 (inactive)
9 | CC(C)(C)OC(=O)CC[C@@]1(C(=O)NCCN2CCOCC2)N=C(c2ccc(OCCCO)cc2)O[C@@H]1c1ccccc1N=[N+]=[N-] | -0.583 | -0.643 (inactive) | -1.76 (inactive) | -0.462 (inactive) | 0.41 (inactive) | 0.0002 (inactive) | -0.0723 (inactive) | -0.169 (inactive) | -0.601 | 0.0877 | 0.171 (inactive) | 0.401 | -1.85 | -3.61 (inactive) | 0.17 (inactive) | 0.297 (inactive)
10 | CN1C2C=C(CCCO)C(C3C(=O)N(C(N)=O)C(=O)C32)C1c1ccc(CN2CCCC2)cc1 (centres undefined) | -0.163 | 0.464 (inactive) | -0.508 (inactive) | -0.157 (inactive) | 0.661 (inactive) | -0.56 (inactive) | 0.359 (inactive) | 0.259 (inactive) | -0.287 | -0.0703 | 0.276 (inactive) | 0.297 | 0.446 | -5.26 (inactive) | 0.0965 (inactive) | -0.0741 (inactive)
11 | CN(C)C(=O)[C@@]1(Cc2ccccc2)N=C(c2ccc(OCCCO)cc2)O[C@H]1c1ccccc1N=[N+]=[N-] | -0.697 | -1.27 (inactive) | -3.56 (inactive) | 0.2 (inactive) | 0.0533 (inactive) | -0.0844 (inactive) | 0.754 (inactive) | 0.579 (inactive) | -5.06 | 0.15 | -0.111 (inactive) | 0.651 | -1.93 | -4.88 (inactive) | -0.524 (inactive) | -0.793 (inactive)
12 | CN1C(=O)C2C=CC(C(O)C3CC=CCC3)N(NC(=O)OC(C)(C)C)C2C1=O (centres undefined) | -1.53 | -0.0428 (inactive) | -0.784 (inactive) | 0.123 (inactive) | 0.503 (inactive) | -0.0874 (inactive) | -0.791 (inactive) | -0.688 (inactive) | -1 | 0.579 | 0.947 (inactive) | 0.539 | 0.849 | -2.05 (inactive) | 0.867 (inactive) | 0.509 (inactive)
13 | CN(C)CCCCCCNC(=O)[C@@H]1C[C@@H]2C(=O)N[C@@H](CCCCN)C(=O)N2[C@@H]1c1cccc(OCCO)c1 | -0.205 | -0.707 (inactive) | 0.364 (inactive) | -1.12 (inactive) | 1.29 (inactive) | -2.27 (inactive) | 0.731 (inactive) | -0.199 (inactive) | 0.393 | 3.31 | 3.64 (inactive) | 0.944 | 0.0037 | -1.47 (inactive) | -1.14 (inactive) | -0.785 (inactive)
14 | O=C1[C@H]2C=C(Br)[C@H](C[C@@H]2OCCCCO)[C@@]12CO2 | -0.312 | -0.172 (inactive) | -0.718 (inactive) | 0.228 (inactive) | 0.13 (inactive) | 0.614 (inactive) | -0.649 (inactive) | -0.808 (inactive) | -0.133 | -0.0749 | 0.091 (inactive) | 0.141 | -0.234 | -1.71 (inactive) | -0.0513 (inactive) | -0.265 (inactive)
15 | COc1ccc(NN2C(C(O)c3ccc([N+](=O)[O-])cc3)C=CC3C(=O)N(C4CCCCC4)C(=O)C32)cc1 (centres undefined) | 0.755 | 0.136 (inactive) | 0.0225 (inactive) | -0.238 (inactive) | 0.67 (inactive) | 0.388 (inactive) | -0.637 (inactive) | 0.523 (inactive) | 0.907 | 0.209 | -0.025 (inactive) | -0.0788 | -0.0215 | -3.73 (inactive) | -0.414 (inactive) | -0.331 (inactive)
16 | CCCCN1CC=CC23O[C@@H]4/C=C\CCC(C)OC(=O)C4[C@H]2C(=O)N(CCCCCO)[C@@H]3C1=O (some centres undefined) | 0.389 | 0.0305 (inactive) | 0.96 (inactive) | 0.18 (inactive) | 0.646 (inactive) | -0.0125 (inactive) | 0.511 (inactive) | 0.35 (inactive) | 0.05 | -0.0436 | -0.725 (inactive) | 0.552 | -0.232 | -4.53 (inactive) | -0.795 (inactive) | -0.518 (inactive)
17 | COCC(=C=CC[C@H](O)c1ccccc1OCCO)C[C@H](O)c1cc(Cl)cc(Cl)c1O | -1.18 | -19 (active) | -0.627 (inactive) | -9.33 (active) | -0.0828 (inactive) | -22.2 (active) | 0.275 (inactive) | 0.0273 (inactive) | -0.207 | -0.0559 | 0.549 (inactive) | 0.736 | -0.254 | -3.5 (inactive) | 1.36 (inactive) | 0.764 (inactive)
18 | O=C(NCC(F)(F)F)[C@@H]1c2ccccc2C(=O)N(C2CCCCC2)[C@H]1c1ccc(CO)cc1 | -0.501 | 0.804 (inactive) | -0.435 (inactive) | 0.843 (inactive) | -0.255 (inactive) | 1.11 (inactive) | -0.0514 (inactive) | -0.335 (inactive) | 0.538 | 0.056 | 0.0572 (inactive) | 0.434 | -0.676 | -3.32 (inactive) | 0.142 (inactive) | -0.156 (inactive)
19 | O=C1C2C=CC(C(O)c3ccc(F)cc3)N(Nc3ccccc3F)C2C(=O)N1c1ccccc1 (centres undefined) | -0.395 | -1.9 (inactive) | -0.63 (inactive) | 0.306 (inactive) | 0.599 (inactive) | 0.0815 (inactive) | -0.554 (inactive) | -0.184 (inactive) | -0.292 | 0.0029 | 1.27 (inactive) | 0.252 | 0.712 | -3.25 (inactive) | 0.186 (inactive) | 0.154 (inactive)
